Gli-Sufu antag: Gli-Sufu pathway antagonists, primary screen, luciferase luminescence, Sufu-KO-LIGHT cells, uHTS | 0.74% of 340,000 active | AID 588413, 2011 | inhibition, % at 5 µM | Sufu-KO-LIGHT fibroblasts, Gli luciferase reporter luminescence;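 active = inhibition above about 55%, limit read from the data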
NR5A2 inv ag: LRH-1 (NR5A2) inverse agonists, primary screen, cell-based, luminescence, HEK293T, StAR-luciferase reporter | LRH-1 transfected, 24 h | Nuclear receptor subfamily 5 group A member 2 (Homo sapiens), O00482 | inhibition, % at 3.6 µM | 0.13% of 360,000 active;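 active = inhibition above the mean inhibition of all tested compounds plus 3 SD, cut at about 73% in these data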
SRC2 inh: inhibition of GAL4-SRC2 driven luciferase reporter, primary screen, SRC2 inhibitor project, cell-based, luminescence; Nuclear receptor coactivator 2 (Homo sapiens), Q15596; inhibition, % at 9 µM; 0.17% of 370,000 active; AID 651957, 2012; HEK293 GAL4-SRC2 luciferase reporter;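 active = inhibition above the mean inhibition of all tested compounds plus 3 SD, set per campaign, cut at about 52% in these data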
NCOA3 inh: SRC3 coactivator transcriptional activity inhibitors, primary screen, cell-based, luminescence; AID 588352, 2011; 0.17% of 360,000 active; HEK293 GAL4-SRC3 luciferase reporter; inhibition, % at 3.6 µM;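 active = inhibition above a per-campaign cutoff, the mean of all compounds plus 3 SD, cut at about 60% in these data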;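 note: higher means less SRC3-driven luciferase light from the GAL4 reporter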
NCOA1 inh: SRC1 coactivator transcriptional activity inhibitors, primary screen, cell-based, luminescence; Nuclear receptor coactivator 1 (Homo sapiens), Q15788; HEK293 GAL4-SRC1 luciferase reporter; inhibition, % at 3.6 µM; 0.12% of 360,000 active; AID 588354, 2011;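 active = inhibition above the campaign mean plus 3 SD, with each screening campaign given its own cutoff, cut at about 60% in these data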
Shn3 3UTR inh: reduction of Shn3 3'UTR firefly luciferase signal, primary screen, Schnurri-3 inhibitor project, cell-based, Clone20 osteoblasts, set 2 | Clone20 osteoblast Shn3 3'UTR firefly luciferase, 24 h | inhibition, % at 12.5 µM | 0.52% of 360,000 active | AID 588674, 2011;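 active = mean inhibition of at least 75% with every replicate also reaching 75%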
Of the large screens only hits and unclear results are named; the others gave an inactive call; ! = not active in a repeat. Shown are actives, neighbours in structure and some others; about 1.1% of the full set was active somewhere.

COc1cc(/C=C/C(=O)N2C(=O)c3cccc(N)c3C2=O)cc(OC)c1OC	none
Cc1nc2c(o1)C(=O)c1ccccc1C2=Nc1ccccc1	NCOA3 inh 77, Shn3 3UTR inh 94
CCN(CC)c1ccc(/C=N/NC(=O)c2nnn(-c3nonc3N)c2C(C)C)c(O)c1	Gli-Sufu antag 92, NCOA3 inh 77, Shn3 3UTR inh 92
Cc1cccc(-c2cccc3c4c([nH]c23)[C@@H]2C[C@H](N(C)C(=O)Nc3ccccc3C)[C@H]([C@H](C)O)C(=O)N2CC4)c1	none (no result: Gli-Sufu antag, NR5A2 inv ag, NCOA3 inh, NCOA1 inh, Shn3 3UTR inh)
CCN(CC)c1ccc(/C=N/NC(=O)c2ccc3nc[nH]c3c2)c(O)c1	Shn3 3UTR inh 92 (no result: SRC2 inh)
CCCCCC[N+](C)(C)CCSSCC[N+](C)(C)CCCCCC	none
O=C(c1ccc(Cl)cc1)C(CN1CCCC1)c1ccccc1 (stereo unspecified)	none
Cc1ccc(-c2cc(C(=O)NN=Cc3cccc(OCc4ccccc4)c3)[nH]n2)cc1C	none (no result: Gli-Sufu antag, NR5A2 inv ag, NCOA3 inh, NCOA1 inh, Shn3 3UTR inh)
O=C(NC(=S)NNC(=O)c1cnccn1)c1ccc(F)cc1	none
COC(=O)[C@H](C)NC(=O)Nc1ccc(S(N)(=O)=O)cc1	none
Cc1ccc(S(=O)(=O)NCCOc2nc(N(C)C)nc(N(C)C)n2)cc1	none
Cc1ccc(SCC(=O)OC(C)C(=O)NC2(C#N)CCCCC2)cc1 (stereo unspecified)	none
CCCCn1c(CCl)nc2cc(S(=O)(=O)N3CCOCC3)ccc21	SRC2 inh 63
COCCn1c(C)cc(C(=O)COC(=O)c2ccccc2Br)c1C	NR5A2 inv ag 78, SRC2 inh 74, NCOA3 inh 81, NCOA1 inh 81
CCN1CCN(Cc2ccc(NC(=O)c3cc(NC(=O)c4cncc(-c5cccs5)c4)cc(OC)c3)cc2C(F)(F)F)CC1	Shn3 3UTR inh 98
CN(C)S(=O)(=O)c1cccc(C(=O)N/N=C\c2ccccc2)c1	none (no result: Gli-Sufu antag, NR5A2 inv ag, NCOA3 inh, NCOA1 inh, Shn3 3UTR inh)
COCCCNC(=O)C[C@H]1C[C@@]2(C(=O)OC)C(=C[C@H](COCc3ccccc3)O[C@@H]2C)N(Cc2ccc(Cl)cc2Cl)C1=O	none (no result: Gli-Sufu antag, NR5A2 inv ag, NCOA3 inh, NCOA1 inh, Shn3 3UTR inh)
O=C(Cn1cc([N+](=O)[O-])cn1)N1CCN(Cc2ccc3c(c2)OCO3)CC1	none
O=S(=O)(c1ccccc1)N1CCN(c2cc(-c3ccccc3)nc3ncnn23)CC1	Gli-Sufu antag 57, Shn3 3UTR inh 84
CCCCC1(Cc2ccc([N+](=O)[O-])cc2)C(=O)N(c2ccccc2)N(c2ccccc2)C1=O	Shn3 3UTR inh 92
COc1cccc2sc3ccc(C#CC4(O)CCCCC4)cc3c(=O)c12	none
C#CCN(C[C@@H]1[C@@H](OC(=O)NCCCCCC)[C@@H](OC(=O)NCCCCCC)Cn2c(=O)ccc(=O)n21)S(=O)(=O)c1ccc(C)cc1	none (no result: Gli-Sufu antag)
CNc1cccnc1C=NNC(N)=S	Gli-Sufu antag 84, NCOA3 inh 80, NCOA1 inh 80, Shn3 3UTR inh 94
CCc1nc(N)nc(N)c1-c1ccc(Cl)c(N=[N+]=[N-])c1	Shn3 3UTR inh 81!
CCCCn1c(C)nc2cc(S(=O)(=O)N3CCOCC3)ccc21	none
O=C(c1ccccc1)N1CCN(c2ncnc3sc4c(c23)CCC4)CC1	Shn3 3UTR inh 85
O=C(c1ccc(F)cc1)C(CN1CCOCC1)c1ccccc1 (stereo unspecified)	NCOA3 inh 74, Shn3 3UTR inh 94
CCC(=O)Nc1cccc(C(=O)/C=C/c2cc(Br)ccc2OC)c1	NR5A2 inv ag 73, SRC2 inh 64, NCOA3 inh 79
Cc1ccccc1NC(=O)COC(=O)c1ccc(S(C)(=O)=O)c([N+](=O)[O-])c1	none
CCOc1cccc(/C=N/NC(=O)c2cc(C3CC3)[nH]n2)c1O	Shn3 3UTR inh 95
COc1ccc(OC)c(/C=C/C(=O)N2C(=O)c3cccc(N)c3C2=O)c1	Shn3 3UTR inh 92
COc1ccc(/C=C/C(=O)NC(=S)NNC(=O)c2cnccn2)cc1	Shn3 3UTR inh 94
CC(CCc1ccccc1)NC(=O)COC(=O)c1ccc(S(C)(=O)=O)c([N+](=O)[O-])c1 (stereo unspecified)	Shn3 3UTR inh 97
O=C(c1ccccc1)C(CCC(CN1CCOCC1)C(=O)c1ccccc1)CN1CCOCC1 (stereo unspecified)	Shn3 3UTR inh 97
Cc1[nH]nc2c1-c1nc3ccccc3nc1C(C)(C)C2	Shn3 3UTR inh 89
O=C(CC1SC(=Nc2ccc(OC(F)F)cc2)N(CCN2CCOCC2)C1=O)Nc1ccc(F)cc1F (stereo unspecified)	none
O=C(/C=C/c1ccc(F)cc1)NC(=S)NNC(=O)c1cnccn1	Shn3 3UTR inh 89
O=Cc1cn(CC(O)CN2CCCCC2)c2ccccc12 (stereo unspecified)	none
CCC(NC(=O)Nc1nnc(C(F)(F)F)s1)(C(F)(F)F)C(F)(F)F	NCOA3 inh 76
Cc1ccc(C(=O)OCC(=O)c2cc(C)n(CC3CCCO3)c2C)cc1 (stereo unspecified)	none
CCCCCCCCCCCCCCCC[N+](C)(C)CC	Gli-Sufu antag 75, Shn3 3UTR inh 93
S=C(Nc1ccc(Cl)cc1)OC1CCC12CCC(c1ccccc1)CC2 (stereo unspecified)	none (no result: Gli-Sufu antag, NR5A2 inv ag, NCOA3 inh, NCOA1 inh, Shn3 3UTR inh)
Cc1ccccc1NC(=O)NCCc1c[nH]c2ccccc12	none
CCCC(=O)N1CCC[C@]2(CC[C@@H](CCC(=O)N(CC)CC)O2)C1	none (no result: Gli-Sufu antag, NR5A2 inv ag, NCOA3 inh, NCOA1 inh, Shn3 3UTR inh)
Cc1onc(-c2ccccc2Cl)c1C(=O)N1CCC(C(N)=O)CC1	none
C/C(=N/NS(=O)(=O)c1ccc(CC(C)C)cc1)c1ccncc1	Shn3 3UTR inh 87
Cc1ccccc1CS(=O)(=O)Cc1ccc(C(=O)Nc2ccccc2C)o1	none (no result: Gli-Sufu antag, NR5A2 inv ag, NCOA3 inh, NCOA1 inh, Shn3 3UTR inh)
CCN1CCN(Cc2ccc(NC(=O)c3cc(NC(=O)c4ccno4)cc(OC)c3)cc2C(F)(F)F)CC1	none
Cc1sc2ncnc(NC3CCN(Cc4ccccc4)CC3)c2c1C	Gli-Sufu antag 78, Shn3 3UTR inh 88
O=c1c2ccccc2sc2ccc(C#CC3(O)CCCCC3)cc12	Gli-Sufu antag 83, NR5A2 inv ag 91, SRC2 inh 85, NCOA3 inh 93, NCOA1 inh 93, Shn3 3UTR inh 89
CC(=O)OCCNc1cc(N2CCN(C)CC2)c2noc3c2c1C(=O)c1ccccc1-3	none
O=C(OC12CCCN(C1)/C(=C/c1ccncc1)C2)c1cccc(F)c1 (stereo unspecified)	none (no result: Gli-Sufu antag, NR5A2 inv ag, NCOA3 inh, NCOA1 inh, Shn3 3UTR inh)
COc1cccc2oc3cc(C#CC4(O)CCCCC4)ccc3c(=O)c12	none
CC(C)(C)c1ccc(C(=O)Nc2ccc(N3CCOCC3)cc2)cc1	none
CC(=O)OC12CCCN(C1)/C(=C/c1cccc(N(C)C)c1)C2 (stereo unspecified)	none (no result: Gli-Sufu antag, NR5A2 inv ag, NCOA3 inh, NCOA1 inh, Shn3 3UTR inh)
Cc1onc(-c2ccccc2Cl)c1C(=O)N1CCC(Cc2ccccc2)CC1	Shn3 3UTR inh 89
CCc1c(C)nc2ncnn2c1NCCc1ccc(Cl)cc1	Shn3 3UTR inh 88

Bioassay records (PubChem)
